Here are results for 18 compounds from ChEMBL document CHEMBL1961873, “Compounds: GSK PKIS; Assays: Nanosyn kinase panel” (2012).

The structures appear in SMILES notation.

As usually defined, the inhibition is the relative decrease from the control value, in per cent.
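Note: values are mean inhibition of PHKG2.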

This experiment deals with T1, Phosphorylase b kinase gamma catalytic chain, liver/testis isoform (Homo sapiens) (UniProt P15735).
T1 sequence (whole entry): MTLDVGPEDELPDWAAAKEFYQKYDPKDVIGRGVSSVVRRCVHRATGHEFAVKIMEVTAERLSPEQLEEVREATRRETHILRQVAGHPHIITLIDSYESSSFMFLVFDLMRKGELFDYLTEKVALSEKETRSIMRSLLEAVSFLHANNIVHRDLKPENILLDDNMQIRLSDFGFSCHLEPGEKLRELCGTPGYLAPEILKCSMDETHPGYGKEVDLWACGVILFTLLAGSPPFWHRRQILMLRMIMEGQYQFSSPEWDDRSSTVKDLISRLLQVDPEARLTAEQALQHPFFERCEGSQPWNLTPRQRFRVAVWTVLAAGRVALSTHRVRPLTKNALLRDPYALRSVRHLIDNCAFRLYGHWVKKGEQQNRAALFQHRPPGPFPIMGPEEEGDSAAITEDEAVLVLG
Particulars: at 0.1 µM.
For the compound `Cc1ccc(O)cc1Nc1ccnc2ccc(S(C)(=O)=O)cc12`, the inhibition was found to be 5.57%.
In the case of `COc1ccc(-c2nn3ncccc3c2-c2ccnc(Nc3cccc(C(F)(F)F)c3)n2)cc1` it was 4.42%; in that of `Cc1nc(-c2ccccc2)n2nc(NCCCN3CCOCC3)ncc12`, 3.22%.
In the case of `Nc1nccc(C#Cc2cncnc2Nc2ccc(OCc3cccc(F)c3)c(Cl)c2)n1`, the inhibition was 4.05%.
As to `C[C@@H](Oc1cc(-n2cnc3ccc(OCC4CCN(C)CC4)cc32)sc1C(N)=O)c1ccccc1C(F)(F)F`, the inhibition is -1.2%.
In the case of `N#Cc1c(NC(=O)c2ccccc2F)sc2c1CCCC2` it was -2.2%.
Regarding `Nc1nccc(-c2c(-c3ccc(F)cc3)ncn2CCCN2CCOCC2)n1`, the inhibition is 3.78%.
The figure for `COc1cccc(-n2ncc3c(N/N=C/c4ccc(C)cc4)ncnc32)c1` is 5.73%; for `C[C@@H](Oc1cc(-n2cnc3ccc(OC[C@@H](O)CO)cc32)sc1C(N)=O)c1ccccc1Cl` it is -2.13%; for `Cc1cc(-c2ccccn2)cc(C)c1/C=C/c1cncc(-c2nn[nH]n2)c1` it is 1.5%.
In the case of `Cc1ccc2c(-c3ccnc(Nc4cccc(C(F)(F)F)c4)n3)c(-c3ccccc3)nn2n1` it was 4.1%; in that of `CCn1c(-c2nonc2N)nc2ccc(F)cc21`, 7.81%.
On to `COc1cccc(-n2ncc3c(N/N=C/c4ccc(S(C)(=O)=O)cc4)ncnc32)c1`, for which the inhibition was determined as 1.57%.
In the case of `Cc1ccc2c(c1)/C(=N/Nc1ccc(S(N)(=O)=O)cc1)C(=O)N2` it was 1.11%; in that of `Cc1cc(Cl)cc2c1NC(=O)C2=NNc1ccc(S(N)(=O)=O)cc1`, 2.58%; in that of `Nc1ccc(C#Cc2cncnc2Nc2ccc(OCc3cccc(F)c3)c(Cl)c2)cc1`, 3.68%.
The figure for `Oc1cccc(-c2nc(-c3ccccc3)[nH]c2-c2ccncc2)c1` is 5.23%; for `O=C1Nc2ccc(-c3cccnc3)cc2C1=Cc1cc(Br)c(O)c(Br)c1` it is 4.01%.
